This is one part of a sample in which hits are shown more often than they occur.
CHX counter: Cycloheximide Counterscreen for Small Molecule Inhibitors of Shiga Toxin | cell reporter, cycloheximide protein synthesis inhibition counterscreen | max response, % | 300,000 compounds, 12% hits; in the data active = max response mostly above about 13%, no sharp cut-off; inactive = mostly below about 14%; also: read at 38.3 µM for the half of the compounds with a filed dose; 0% is about no effect
Giardia FBPA inh: qHTS Assay for Inhibitors of Fructose-1,6-bisphosphate Aldolase from Giardia Lamblia | purified Giardia FBPA | Potency, µM (doses to about 59.6 µM), for inactives: at the highest dose activity, negative = inhibition, hits mostly inhibitors | 290,000 compounds, 0.71% hits; also: potency is read from the fitted curve at half-maximal effect; % is scaled to controls: 0 for no effect and ±100 for the full control effect; nearly all actives have a fitted effect of over 55% in size
Target sequence (A8B2U2 whole entry, looked up): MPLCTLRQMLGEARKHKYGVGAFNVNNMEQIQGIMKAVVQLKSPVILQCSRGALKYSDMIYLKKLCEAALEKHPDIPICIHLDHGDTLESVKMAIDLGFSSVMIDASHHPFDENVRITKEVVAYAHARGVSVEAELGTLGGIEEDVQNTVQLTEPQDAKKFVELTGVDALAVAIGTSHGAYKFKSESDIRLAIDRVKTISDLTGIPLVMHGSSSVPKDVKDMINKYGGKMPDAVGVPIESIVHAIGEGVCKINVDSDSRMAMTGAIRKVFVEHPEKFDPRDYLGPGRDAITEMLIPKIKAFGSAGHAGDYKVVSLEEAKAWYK
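40 nM FBPA preincubated 10 min at RT with compound (up to 57.5 uM final), then substrate plus GAPDH/TPI/NAD/arsenate coupling and diaphorase/resazurin added. Fluorescence read after 20 min at RT, 525/598 nm.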
LmPK inhibitor: qHTS Assay for Inhibitors of Leishmania Mexicana Pyruvate Kinase (LmPK) | Q27686 | purified LmPK, Kinase-Glo ATP luminescence, 1 h | Potency, µM (highest dose often 57.5 µM), inactives show at the highest dose activity change, negative = inhibition, hits mostly inhibitors | 290,000 compounds, 0.37% hits; also: potency is read from the fitted curve at half-maximal effect; % is scaled to controls: 0 for no effect and ±100 for the full control effect
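0.1 nM LmPK, 0.5 mM PEP, 0.1 mM ADP; 50 mM imidazole pH 7.2, 7 mM MgCl2, 50 mM KCl; 1 h RT. Kinase-Glo luminescence readout, normalized to no-enzyme (full inhibition) and uninhibited wells.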
Tb PYK inh: qHTS of Trypanosoma Brucei Inhibitors. 410,000 compounds, 0.12% hits. TbPYK enzyme, Kinase-Glo Plus ATP luminescence, 45 min. Potency, µM (doses to about 76.8 µM), inactives show at the highest dose activity, negative = inhibition, usual class: inhibitors; also: potency is read from the fitted curve at half-maximal effect; % is scaled to controls: 0 for no effect and ±100 for the full control effect; nearly all actives have a fitted effect of over 50% in size
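Luminescent Kinase-Glo Plus end-point after 45 min room-temperature reaction of T. brucei pyruvate kinase started with 130 uM ADP (final). Buffer TEA 50 mM pH 7.2 with KCl, MgCl2, BSA, Tween-20; titration-based qHTS with fitted concentration-effect curves.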
Shiga inhibitor: A qHTS for Small Molecule Inhibitors of Shiga Toxin; Vero cells, Shiga toxin protein synthesis inhibition reporter; inhibition, % at 38.7 µM; 290,000 compounds, 9.2% hits; AID 2315, 2010; in the data active = inhibition mostly above about 28%, no sharp cut-off; inactive = mostly below about 43%; also: 0% is about no effect
RE007 growth inh: qHTS Assay for Inhibitors of the HIV-1 protein Vpr | Potency, µM (titrated, usually from 92.2 µM), for the others: top-dose activity change, negative = less growth, actives largely listed as inhibitors | S. pombe RE007 Vpr strain, BacTiter-Glo ATP luminescence, 24 h | 360,000 compounds, 0.21% hits; active = well fitted falling curve with a large enough effect; inconclusive = small, poorly fitted or top-dose-only effect; inactive = no such curve, though single readings can be large or run the other way; also: potency is read from the fitted curve at half-maximal effect; % is scaled to controls: 0 for no effect and ±100 for the full control effect; nearly all actives have a fitted effect of over 50% in size
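Fission yeast strain RE007, carrying one chromosomally integrated HIV-1 vpr copy, was seeded at OD 0.01 in PMG+AL medium with 23 nL pinned compound. After 24 h at 30 °C and 99% humidity, viability was read by BacTiter-Glo luminescence.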
Starred values were filed as active, the others as inactive; [ ] = dose if it differs, or a comment. Unless noted, calls follow the shape of the dose curve; as a rule, active = well fitted curve in the direction sought with a large enough effect; inconclusive = small, poorly fitted or top-dose-only effect, or another doubt; inactive = no such curve, though single readings can be large; an effect the other way counts as inactive or inconclusive.

Results for Cc1ccc(S(=O)(=O)Nc2cccc(-c3ccc(N4CCC(C)CC4)nn3)c2)s1 ?
Tb PYK inh: -10%

What do the screens show for `CCC1CCCCN1C(=O)c1sc(-n2nc(C)c(Cc3ccccc3)c2C)nc1C` (configuration not stated)?
Tb PYK inh: -3%

Results for COc1ccc(CCNC(=O)c2coc(=O)c(Br)c2)cc1 ?
CHX counter: 26*; Giardia FBPA inh: -3%; LmPK inhibitor: 1%; Tb PYK inh: 10%; Shiga inhibitor: 71*; RE007 growth inh: -21%

Results for Cc1cccc(C(=O)O/N=C2\CCS(=O)(=O)c3sccc32)c1 ?
CHX counter: 16; Giardia FBPA inh: -1%; LmPK inhibitor: -2%; Tb PYK inh: 0%; Shiga inhibitor: -5; RE007 growth inh: 1%

How did CN=c1sc2c(n1C)C(=O)c1ccccc1C2=O do in these assays?
Tb PYK inh: -25%; RE007 growth inh: 10µM*

How did CCn1c2ccccc2c2cc(/C=N/NC(=O)c3cc(O)cc(O)c3)ccc21 do in these assays?
CHX counter: 4; Giardia FBPA inh: -24%; LmPK inhibitor: 9%; Tb PYK inh: 0%; Shiga inhibitor: 6; RE007 growth inh: -13%

How did O=C(Nc1ccc(Oc2cccc3ccccc23)cc1)c1ccco1 do in these assays?
CHX counter: 29*; Giardia FBPA inh: -10%; LmPK inhibitor: 8%; Tb PYK inh: 0%; Shiga inhibitor: 44; RE007 growth inh: -7%

How did CC1=C(C(N)=O)C(c2ccc(C)cc2)n2nc(SCc3ccccc3)nc2N1 (configuration not stated) do in these assays?
Tb PYK inh: 1%

What do the screens show for `Cc1nc2ccc(C(=O)c3ccccc3)cc2[nH]1`?
CHX counter: 34*; Giardia FBPA inh: -4%; LmPK inhibitor: -3%; Tb PYK inh: inconclusive; Shiga inhibitor: 53*; RE007 growth inh: -10%

What do the screens show for `Cn1c2ccccc2c2cc(/C=N/NC(=O)c3ccc(O)cc3O)ccc21`?
CHX counter: 32*; Giardia FBPA inh: -11%; LmPK inhibitor: -3%; Tb PYK inh: -6%; Shiga inhibitor: 72*; RE007 growth inh: 3%

How did C=CCn1c(-c2c[nH]c3ccccc23)n[nH]c1=S do in these assays?
CHX counter: 0; Giardia FBPA inh: -5%; LmPK inhibitor: 22µM*; Tb PYK inh: inconclusive; Shiga inhibitor: 24; RE007 growth inh: -2%

How did COC(=O)c1cccc(NC(=O)c2cccc([N+](=O)[O-])c2)c1 do in these assays?
CHX counter: 2; Giardia FBPA inh: -2%; LmPK inhibitor: -1%; Tb PYK inh: -2%; RE007 growth inh: -18%

Results for O=C(N/N=C/c1ccc2c(c1)OCO2)c1ccc(Cl)cc1Cl ?
CHX counter: 15*; Giardia FBPA inh: -4%; LmPK inhibitor: 4%; Tb PYK inh: -5%; Shiga inhibitor: 18; RE007 growth inh: -3%

What do the screens show for `CCCOc1ccc(C(=O)Nc2ccc(S(=O)(=O)Nc3onc(C)c3C)cc2)cc1`?
CHX counter: -6; Giardia FBPA inh: -8%; LmPK inhibitor: -1%; Tb PYK inh: 7%; Shiga inhibitor: 13; RE007 growth inh: 7%

Results for CCOC(=O)c1c(C)oc2ccc(N(C(=O)Oc3ccccc3)S(=O)(=O)c3ccccc3)cc12 ?
Tb PYK inh: 0%

How did CCOc1ccccc1NC(=O)N1CCN(Cc2nc3ccc(C)cc3o2)CC1 do in these assays?
Tb PYK inh: -1%

Results for Cn1cccc1C(=O)OCC(=O)Nc1sccc1C#N ?
Tb PYK inh: 0%; RE007 growth inh: 12%

How did O=[N+]([O-])c1ccc(N2CCOCC2)cc1SCc1ccco1 do in these assays?
CHX counter: 9; Giardia FBPA inh: -2%; LmPK inhibitor: 3%; Tb PYK inh: -13%; Shiga inhibitor: -5; RE007 growth inh: -20%

What do the screens show for `O=C(Nc1ccc(F)cc1)c1cccn1-c1nnc(N2CCCCC2)s1`?
Tb PYK inh: -4%[15.4 µM]

How did N#C/C(=C\c1ccccn1)c1ccccn1 do in these assays?
CHX counter: 33*; Giardia FBPA inh: 0%; LmPK inhibitor: -1%; Tb PYK inh: 2%; Shiga inhibitor: 61*; RE007 growth inh: inconclusive

What do the screens show for `COc1ccc(N=Nc2c(O)[nH]c(=S)[nH]c2=O)cc1`?
CHX counter: 31*; Giardia FBPA inh: -9%; LmPK inhibitor: inconclusive; Tb PYK inh: -11%; Shiga inhibitor: 110*; RE007 growth inh: 9%

What do the screens show for `CCN(C(=O)C(=O)Nc1ccc2nc3n(c(=O)c2c1)CCCCC3)c1ccc(F)cc1`?
Tb PYK inh: 1%

Results for CC(C)(C)c1ccc(CSc2nc3c(c(=O)[nH]2)CCCC3)cc1 ?
Tb PYK inh: -1%

Results for COc1cccc(NC(=O)CN(C)C(=O)c2ccc(-c3ccccc3Cl)o2)c1 ?
CHX counter: 11*; LmPK inhibitor: -1%; Tb PYK inh: -9%; Shiga inhibitor: 7; RE007 growth inh: 6%

How did CCC(C)NC(=O)C1CCN(S(=O)(=O)c2cc([N+](=O)[O-])ccc2Cl)CC1 (configuration not stated) do in these assays?
CHX counter: 1; Giardia FBPA inh: 3%; LmPK inhibitor: 10%; Tb PYK inh: 0%; Shiga inhibitor: -6; RE007 growth inh: 16%

What do the screens show for `N#Cc1cc2c(nc1SCC(=O)N1CCOCC1)CCCCC2`?
CHX counter: 42*; Giardia FBPA inh: 3%; LmPK inhibitor: 1%; Tb PYK inh: -14%; Shiga inhibitor: 101*; RE007 growth inh: -4%

How did Cc1nc(N)nc(Nc2ccc(Cl)cc2)c1Br do in these assays?
CHX counter: 34*; Giardia FBPA inh: -13%; LmPK inhibitor: 3%; Tb PYK inh: -4%; Shiga inhibitor: 43*; RE007 growth inh: -27%

Results for N/C(=N\OC(=O)/C=C/c1ccccc1)c1ccccn1 ?
CHX counter: 20*; Giardia FBPA inh: 1%; LmPK inhibitor: 13µM*; Tb PYK inh: -27%; Shiga inhibitor: 30; RE007 growth inh: -23%

How did COc1ccccc1/C=C/C=C(\C#N)C(=O)NC(C)c1ccccc1 (configuration not stated) do in these assays?
CHX counter: 11*; Giardia FBPA inh: -1%; LmPK inhibitor: 2%; Tb PYK inh: -1%; Shiga inhibitor: -2; RE007 growth inh: 14%

How did O=C(NC1CC1)c1ccc(CSCc2ccccc2Cl)o1 do in these assays?
CHX counter: 26*; LmPK inhibitor: -4%; Tb PYK inh: -7%; Shiga inhibitor: 18; RE007 growth inh: -1%
